In the supplement of paper PMC10849652:
The full data set covers some 8,800 targets. This sample favours those with a hit. About 0.5% of all pairs of compound and target were hits. Unmarked numbers belong to inactive results.

compound: CS(=O)(=O)N1CCN(Cc2cc3nc(-c4cccc5[nH]ncc45)nc(N4CCOCC4)c3s2)CC1 [pictilisib]; assay: log2 fold change, soluble protein after heating vs DMSO (PISA); higher = thermal stabilisation; K562 lysate, 10 uM; active = over 0.2 and 3.5 SD of the protein, either way, in both replicates (recomputed)
Procedure, shortened: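 To prepare the extract, K562 pellets were dounce-homogenised in PBS pH 7.4 with 1 mM MgCl2, giving crude material at 1 mg/mL protein. This was treated with 10 μM compound for 30 min, then heated in aliquots for 3 min over 48°C-58°C before pooling and addition of NP-40 to 0.5% at 4°C. Centrifugation at 21,000xg for 90 min left soluble protein in the supernatant, which TMTpro 16plex LC-MS/MS quantified with equalised channel sums. Results are log-two fold changes in thermal stability compared with solvent controls, from duplicates.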

Sequence of UniProt Q9NVI1 (Q9NVI1 whole entry, looked up): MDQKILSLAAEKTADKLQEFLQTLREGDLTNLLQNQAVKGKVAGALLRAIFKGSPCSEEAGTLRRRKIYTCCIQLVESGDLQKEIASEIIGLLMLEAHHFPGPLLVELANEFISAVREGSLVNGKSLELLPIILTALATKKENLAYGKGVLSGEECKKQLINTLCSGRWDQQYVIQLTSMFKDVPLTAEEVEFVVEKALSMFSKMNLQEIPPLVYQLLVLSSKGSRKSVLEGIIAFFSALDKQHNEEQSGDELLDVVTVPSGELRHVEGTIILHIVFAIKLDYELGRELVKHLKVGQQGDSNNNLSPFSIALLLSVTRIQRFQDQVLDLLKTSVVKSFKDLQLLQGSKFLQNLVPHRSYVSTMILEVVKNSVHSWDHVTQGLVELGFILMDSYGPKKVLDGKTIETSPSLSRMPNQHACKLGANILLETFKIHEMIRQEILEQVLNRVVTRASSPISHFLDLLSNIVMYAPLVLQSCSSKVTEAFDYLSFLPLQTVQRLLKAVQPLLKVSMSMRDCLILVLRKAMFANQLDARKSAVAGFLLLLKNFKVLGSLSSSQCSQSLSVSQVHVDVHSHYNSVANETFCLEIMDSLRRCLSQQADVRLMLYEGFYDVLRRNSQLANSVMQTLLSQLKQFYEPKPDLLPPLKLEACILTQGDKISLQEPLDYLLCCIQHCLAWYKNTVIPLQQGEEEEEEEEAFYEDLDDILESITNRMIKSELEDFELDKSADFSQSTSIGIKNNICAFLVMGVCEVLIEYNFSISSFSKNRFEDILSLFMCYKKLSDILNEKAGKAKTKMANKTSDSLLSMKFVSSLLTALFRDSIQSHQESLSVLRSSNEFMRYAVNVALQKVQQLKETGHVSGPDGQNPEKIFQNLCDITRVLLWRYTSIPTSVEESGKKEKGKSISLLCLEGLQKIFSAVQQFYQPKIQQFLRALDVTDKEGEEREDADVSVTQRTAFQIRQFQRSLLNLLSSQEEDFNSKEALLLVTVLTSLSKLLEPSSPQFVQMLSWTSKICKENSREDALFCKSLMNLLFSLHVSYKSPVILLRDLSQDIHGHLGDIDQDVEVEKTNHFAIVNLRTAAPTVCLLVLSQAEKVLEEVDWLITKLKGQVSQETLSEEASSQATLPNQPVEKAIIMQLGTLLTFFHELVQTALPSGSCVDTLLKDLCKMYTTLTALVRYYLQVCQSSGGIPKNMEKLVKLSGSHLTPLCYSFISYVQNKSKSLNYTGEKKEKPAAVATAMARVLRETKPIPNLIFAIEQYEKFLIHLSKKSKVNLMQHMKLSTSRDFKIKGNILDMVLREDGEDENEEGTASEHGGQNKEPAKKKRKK
Sequence of UniProt P11474 (P11474 whole entry, looked up): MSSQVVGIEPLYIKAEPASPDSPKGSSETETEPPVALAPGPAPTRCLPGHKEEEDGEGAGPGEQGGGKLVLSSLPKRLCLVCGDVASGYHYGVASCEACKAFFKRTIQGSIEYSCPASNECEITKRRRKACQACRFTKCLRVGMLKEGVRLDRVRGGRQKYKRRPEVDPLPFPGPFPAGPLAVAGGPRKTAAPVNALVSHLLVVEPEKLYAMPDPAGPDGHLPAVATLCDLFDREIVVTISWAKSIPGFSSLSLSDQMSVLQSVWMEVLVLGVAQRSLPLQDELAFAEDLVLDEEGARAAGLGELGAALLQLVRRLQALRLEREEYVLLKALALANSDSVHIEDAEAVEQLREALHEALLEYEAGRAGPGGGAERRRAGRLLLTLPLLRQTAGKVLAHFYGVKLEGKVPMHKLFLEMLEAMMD
Sequence of UniProt Q7L8L6 (Q7L8L6 whole entry, looked up): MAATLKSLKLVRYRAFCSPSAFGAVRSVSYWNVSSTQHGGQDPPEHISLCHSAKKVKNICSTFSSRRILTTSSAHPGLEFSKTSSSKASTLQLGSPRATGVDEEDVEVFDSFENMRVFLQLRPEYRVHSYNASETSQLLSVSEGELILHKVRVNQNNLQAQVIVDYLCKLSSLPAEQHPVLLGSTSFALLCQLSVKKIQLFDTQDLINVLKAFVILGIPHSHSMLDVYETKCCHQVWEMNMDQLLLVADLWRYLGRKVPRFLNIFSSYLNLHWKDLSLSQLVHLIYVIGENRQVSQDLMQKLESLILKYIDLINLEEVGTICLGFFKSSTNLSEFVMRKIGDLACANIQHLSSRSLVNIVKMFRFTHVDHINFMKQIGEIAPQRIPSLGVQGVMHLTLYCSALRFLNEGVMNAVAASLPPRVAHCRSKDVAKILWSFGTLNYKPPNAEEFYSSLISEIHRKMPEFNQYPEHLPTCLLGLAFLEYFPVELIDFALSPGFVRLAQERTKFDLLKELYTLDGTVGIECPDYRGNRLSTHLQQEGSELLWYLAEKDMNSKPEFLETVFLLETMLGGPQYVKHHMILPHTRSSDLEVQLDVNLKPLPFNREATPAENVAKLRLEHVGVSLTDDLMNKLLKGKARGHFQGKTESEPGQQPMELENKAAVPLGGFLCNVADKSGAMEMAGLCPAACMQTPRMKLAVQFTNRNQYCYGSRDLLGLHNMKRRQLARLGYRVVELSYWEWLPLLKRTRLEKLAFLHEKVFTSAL
Sequence of UniProt Q06210 (Q06210 whole entry, looked up): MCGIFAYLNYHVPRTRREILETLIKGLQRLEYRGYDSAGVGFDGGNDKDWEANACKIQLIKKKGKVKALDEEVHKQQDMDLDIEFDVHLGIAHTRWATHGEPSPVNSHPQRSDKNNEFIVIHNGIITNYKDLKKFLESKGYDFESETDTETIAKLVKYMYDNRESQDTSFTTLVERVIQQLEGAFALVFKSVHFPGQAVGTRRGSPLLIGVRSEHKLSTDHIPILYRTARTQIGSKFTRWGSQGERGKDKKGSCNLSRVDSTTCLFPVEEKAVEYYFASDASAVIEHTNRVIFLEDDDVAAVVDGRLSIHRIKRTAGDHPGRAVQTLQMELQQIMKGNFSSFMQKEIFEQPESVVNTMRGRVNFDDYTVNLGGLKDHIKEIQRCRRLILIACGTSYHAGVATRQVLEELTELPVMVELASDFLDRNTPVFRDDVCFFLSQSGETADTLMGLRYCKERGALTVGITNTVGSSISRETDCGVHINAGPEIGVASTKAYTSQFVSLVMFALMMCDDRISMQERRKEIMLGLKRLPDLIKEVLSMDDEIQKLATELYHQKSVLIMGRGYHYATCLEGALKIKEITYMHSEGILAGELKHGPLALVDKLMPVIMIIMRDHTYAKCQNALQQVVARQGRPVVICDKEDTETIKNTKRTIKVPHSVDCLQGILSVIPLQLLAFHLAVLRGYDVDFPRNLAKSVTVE
Sequence of UniProt Q9UJY4 (Q9UJY4 whole entry, looked up): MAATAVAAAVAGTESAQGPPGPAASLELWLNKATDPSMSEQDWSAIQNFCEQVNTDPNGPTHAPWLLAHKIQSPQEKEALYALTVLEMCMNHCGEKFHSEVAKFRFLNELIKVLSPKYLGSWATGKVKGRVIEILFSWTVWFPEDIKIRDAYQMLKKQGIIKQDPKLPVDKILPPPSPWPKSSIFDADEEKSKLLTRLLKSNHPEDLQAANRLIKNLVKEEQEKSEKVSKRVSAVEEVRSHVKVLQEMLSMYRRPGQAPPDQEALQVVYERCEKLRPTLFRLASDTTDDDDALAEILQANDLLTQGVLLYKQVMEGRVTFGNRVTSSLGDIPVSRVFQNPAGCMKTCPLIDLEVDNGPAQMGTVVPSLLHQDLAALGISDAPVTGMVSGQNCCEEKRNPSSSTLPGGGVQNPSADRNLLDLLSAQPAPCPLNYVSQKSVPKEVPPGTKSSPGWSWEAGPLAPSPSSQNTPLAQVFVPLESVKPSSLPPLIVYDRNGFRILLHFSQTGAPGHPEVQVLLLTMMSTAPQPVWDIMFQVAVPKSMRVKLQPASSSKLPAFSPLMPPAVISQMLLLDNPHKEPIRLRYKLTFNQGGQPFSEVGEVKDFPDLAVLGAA
Sequence of UniProt O15117 (O15117 whole entry, looked up): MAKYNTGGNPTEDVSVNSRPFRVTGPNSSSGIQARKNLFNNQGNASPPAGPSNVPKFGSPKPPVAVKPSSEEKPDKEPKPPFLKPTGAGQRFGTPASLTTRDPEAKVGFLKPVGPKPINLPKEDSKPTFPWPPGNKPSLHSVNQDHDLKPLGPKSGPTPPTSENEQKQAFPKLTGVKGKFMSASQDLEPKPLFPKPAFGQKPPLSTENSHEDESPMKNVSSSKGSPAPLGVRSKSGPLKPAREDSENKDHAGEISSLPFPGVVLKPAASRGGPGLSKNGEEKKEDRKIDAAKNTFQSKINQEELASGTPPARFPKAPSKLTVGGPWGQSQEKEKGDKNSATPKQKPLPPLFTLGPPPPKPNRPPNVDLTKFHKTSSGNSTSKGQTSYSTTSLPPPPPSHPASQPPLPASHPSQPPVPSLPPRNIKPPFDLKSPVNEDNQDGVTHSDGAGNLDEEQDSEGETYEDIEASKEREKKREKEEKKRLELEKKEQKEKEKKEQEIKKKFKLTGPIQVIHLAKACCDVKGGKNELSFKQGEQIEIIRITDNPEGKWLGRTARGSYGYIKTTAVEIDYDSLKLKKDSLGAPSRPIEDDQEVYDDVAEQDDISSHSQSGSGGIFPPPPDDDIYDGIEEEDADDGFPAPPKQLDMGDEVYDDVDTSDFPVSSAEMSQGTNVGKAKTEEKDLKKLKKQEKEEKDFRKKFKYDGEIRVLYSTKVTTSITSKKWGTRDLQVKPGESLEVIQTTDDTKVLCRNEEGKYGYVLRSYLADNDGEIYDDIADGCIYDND
Sequence of UniProt Q9NPA8 (Q9NPA8 whole entry, looked up): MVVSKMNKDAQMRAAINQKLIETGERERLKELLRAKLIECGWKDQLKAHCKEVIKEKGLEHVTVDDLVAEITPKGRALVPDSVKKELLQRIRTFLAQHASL
Sequence of UniProt O95571 (O95571 whole entry, looked up): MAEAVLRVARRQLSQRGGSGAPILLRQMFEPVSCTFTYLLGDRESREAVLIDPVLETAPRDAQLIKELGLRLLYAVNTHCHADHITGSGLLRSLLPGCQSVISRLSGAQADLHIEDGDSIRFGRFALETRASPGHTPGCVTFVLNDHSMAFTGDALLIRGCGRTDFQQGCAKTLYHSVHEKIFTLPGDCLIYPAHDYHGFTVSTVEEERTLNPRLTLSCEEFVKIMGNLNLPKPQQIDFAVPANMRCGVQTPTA

Row | Target | log2 fold change
1 | FARSA (UniProt Q9Y285) | 0.012
2 | FECH isoform 2 (UniProt P22830) | 0.64
3 | EBP (UniProt Q15125) | -0.004
4 | EP300 (UniProt Q09472) | -0.078
5 | EP400 isoform 5 (UniProt Q96L91) | -0.068
6 | ESRRA (UniProt P11474) | -0.049
7 | DUS2 (UniProt Q9NX74) | 0.04
8 | GCLM (UniProt P48507) | -0.013
9 | GGT7 (UniProt Q9UJ14) | -0.007
10 | EMP3 (UniProt P54852) | -0.03
11 | FANCI (UniProt Q9NVI1) | -0.034
12 | FAM118B (UniProt Q9BPY3) | -0.013
13 | GFPT1 (UniProt Q06210) | -0.026
14 | FKBP1A (UniProt P62942) | -0.031
15 | EDARADD (UniProt Q8WWZ3) | -0.122
16 | FIBP (UniProt O43427) | -0.074
17 | EHD2 (UniProt Q9NZN4) | -0.052
18 | FADS1, A0A0A0MR51 | -0.087

Row | Target | log2 fold change
19 | GALNT2 (UniProt Q10471) | -0.039
20 | FASTKD5 (UniProt Q7L8L6) | 0.085
21 | FBLL1 (UniProt A6NHQ2) | -0.076
22 | DTWD1 (UniProt Q8N5C7) | -0.049
23 | GGA2 (UniProt Q9UJY4) | -0.037
24 | FYB1 isoform 3 (UniProt O15117) | -0.008
25 | DYRK1A (UniProt Q13627) | -0.003
26 | DUS3L (UniProt Q96G46) | -0.02
27 | ERI1 (UniProt Q8IV48) | -0.079
28 | FBXO9 (UniProt Q9UK97) | -0.107
29 | ERBIN isoform 8 (UniProt Q96RT1) | 0.012
30 | ENY2 (UniProt Q9NPA8) | -0.024
31 | EEF1AKNMT (UniProt Q8N6R0) | -0.046
32 | EEF1A1, A0A087WVQ9 | -0.038
33 | ETHE1 (UniProt O95571) | -0.049
34 | FBXO22 (UniProt Q8NEZ5) | -0.027
35 | FASTKD2 (UniProt Q9NYY8) | -0.001
36 | FBXO30 (UniProt Q8TB52) | -0.03
